Results filed as inconclusive are left out. The source made the active and inactive calls. The call rests on the fitted dose curve; in most records, active means well fitted inhibition curve with a large enough effect; inconclusive means small, poorly fitted or top-dose-only effect; inactive means flat fitted curve, though single readings scatter.

Holding throughout (assay): qHTS profiling for inhibitors of Plasmodium falciparum proliferation (AID 504749); further: nearly all actives have a fitted effect of over 60% in size
Holding throughout (details): P. falciparum in erythrocytes, SYBR Green DNA, 72 h; series mostly up to 28.7 µM

Experiment [1] has as its system CP286. Put shortly: (§1)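 P. falciparum-infected erythrocytes (0.3% parasitemia, 2.5% hematocrit final) were exposed to compounds for 72 h at 37 C in 5% CO2, then lysed with SYBR Green buffer overnight at room temperature; parasite DNA fluorescence was normalized to artemisinin and DMSO controls.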
Experiment [2] has as its system CP291. Put shortly:
as §1

Experiment [3] relates to CP297. Summed up:
as §1

The test system of experiment [4] is CP305. Put shortly: as §1
The subject of experiment [5] is CP315. Put shortly: as §1
Experiment [6] relates to CP325. Put shortly: as §1
For experiment [7], the system named is CP329. Summed up: as §1
The test system of experiment [8] is CP335. Put shortly:
as §1

Experiment [9] has as its system DFO2036. Put shortly: as §1
Experiment [10] concerns DIV14. Summed up:
as §1
Potency means the concentration at half of the fitted maximal effect.

`Cc1nnc(NS(=O)(=O)c2ccc(N)cc2)s1`: the Potency result in experiment [1], in [2], in [3], in experiment [4], in experiment [5] and in experiment [6] was “inactive” in each case. The Potency entry in [7], in experiment [8], in experiment [9] and in [10] was “inactive” in each case.

Take `CN(C)c1ccc(C(=C2C=CC(=[N+](C)C)C=C2)c2ccc(N(C)C)cc2)cc1`: the Potency in [1] is 178 nM (active); in experiment [2], 675 nM (active); in experiment [3], 953 nM (active); in experiment [4], 338 nM (active); in experiment [5], 953 nM (active); in experiment [6] it was 478 nM (active). Also, the Potency was 601 nM (active) in experiment [7], 301 nM (active) in experiment [8], 199 nM (active) in [9] and 478 nM (active) in experiment [10].

In the case of `CCOC(=O)[C@H](CCc1ccccc1)N[C@H]1CS[C@H](c2cccs2)CN(CC(=O)O)C1=O`, the Potency entry in [1], in [2], in experiment [3], in [4], in experiment [5] and in experiment [6] was “inactive” throughout. Besides, the Potency result in [7], in experiment [8] and in experiment [9] was “inactive” throughout.

For `NC(N)=NC(N)=NCCc1ccccc1`, the Potency entry in experiment [1], in [2], in [3], in experiment [4], in experiment [5] and in [6] was “inactive” each time. Moreover, the Potency entry in experiment [7], in [8], in experiment [9] and in experiment [10] was “inactive” in each case.

Consider `CNNCc1ccc(C(=O)NC(C)C)cc1`, for which the Potency result in experiment [1], in experiment [2], in [3], in [4], in [5] and in experiment [6] was “inactive” in each case. The Potency entry in [7], in experiment [8] and in [9] was “inactive” in each case.

Take `CNC1CCCN(c2c(F)cc3c(=O)c(C(=O)O)cn(C4CC4)c3c2OC)C1` (centres undefined): the Potency result in experiment [1], in [2], in experiment [3], in [4], in experiment [5] and in [6] was “inactive” in each case. In addition, the Potency entry in experiment [7], in [8], in experiment [9] and in [10] was “inactive” each time.

Turning to `C[C@]12C=CC(=O)C=C1CC[C@@H]1[C@@H]2C(=O)C[C@@]2(C)[C@H]1CC[C@]2(O)C(=O)CO`, the Potency entry in experiment [1], in experiment [2], in [3], in experiment [4], in experiment [5] and in experiment [6] was “inactive” in each case. For the same compound, the Potency entry in experiment [7], in [8], in experiment [9] and in [10] was “inactive” throughout.

As for `C#CCN[C@@H]1CCc2ccccc21`, the Potency entry in experiment [1], in experiment [2], in [3], in experiment [4], in experiment [5] and in experiment [6] was “inactive” each time. Further, the Potency entry in experiment [7], in [8], in [9] and in [10] was “inactive” throughout.

Consider `CCOCC(O)COc1ccc(NC(=O)CC[S+](C)C)cc1` (centres undefined), for which the Potency entry in experiment [1], in [2], in experiment [3], in [4], in [5] and in [6] was “inactive” each time. The Potency result in [7], in experiment [8], in experiment [9] and in experiment [10] was “inactive” each time.

In the case of `CN1CCN(c2c(F)cc3c(=O)c(C(=O)O)cn4c3c2OCN4C)CC1`, the Potency entry in [1], in [2], in [3], in [4], in experiment [5] and in experiment [6] was “inactive” each time. The Potency result in experiment [7], in [8], in [9] and in [10] was “inactive” in each case.

With `O=P(O)(O)C(O)(Cc1cccnc1)P(=O)(O)O`, the Potency result in experiment [1], in experiment [2], in experiment [3], in experiment [4], in [5] and in [6] was “inactive” in each case. Besides, the Potency entry in [7], in experiment [8], in [9] and in experiment [10] was “inactive” throughout.

For the compound `Cn1nnc2c(C(N)=O)ncn2c1=O`, the Potency entry in [1], in experiment [2], in experiment [3], in experiment [4], in experiment [5] and in experiment [6] was “inactive” throughout. For the same compound, the Potency result in [7], in experiment [8] and in [9] was “inactive” throughout.

Take `CN1CCN(c2c(F)cc3c(=O)c(C(=O)O)cn(CCF)c3c2F)CC1`: the Potency entry in experiment [1], in experiment [2], in experiment [3], in [4], in [5] and in [6] was “inactive” throughout. Also, the Potency entry in [7], in [8] and in experiment [9] was “inactive” each time.

Regarding `N[C@@H](C(=O)N[C@@H]1C(=O)N2C(C(=O)O)=C(Cl)CS[C@H]12)c1ccccc1`, the Potency result in experiment [1], in [2], in experiment [3], in experiment [4], in experiment [5] and in experiment [6] was “inactive” in each case. Moreover, the Potency result in [7], in experiment [8], in [9] and in experiment [10] was “inactive” throughout.

`NCCCC(O)(P(=O)(O)O)P(=O)(O)O`: the Potency entry in experiment [1], in experiment [2], in experiment [3], in experiment [4], in [5] and in experiment [6] was “inactive” each time. The Potency result in experiment [7], in experiment [8], in [9] and in experiment [10] was “inactive” in each case.

Regarding `CCN(C)C(=O)Oc1cccc([C@H](C)N(C)C)c1`, the Potency result in experiment [1], in experiment [2], in experiment [3], in [4], in experiment [5] and in experiment [6] was “inactive” throughout. The Potency result in experiment [7], in experiment [8], in experiment [9] and in experiment [10] was “inactive” each time.

As to `CCc1c2c(nc3ccc(OC(=O)N4CCC(N5CCCCC5)CC4)cc13)-c1cc3c(c(=O)n1C2)COC(=O)[C@]3(O)CC`, the Potency result in experiment [1], in experiment [2], in experiment [3], in experiment [4], in [5] and in experiment [6] was “inactive” throughout. Besides, the Potency entry in experiment [7], in experiment [8], in [9] and in experiment [10] was “inactive” throughout.

Consider `O=S(=O)(O)CCS`, for which the Potency result in [1], in experiment [2], in [3], in experiment [4], in experiment [5] and in experiment [6] was “inactive” in each case. Moreover, the Potency result in experiment [7], in experiment [8], in experiment [9] and in experiment [10] was “inactive” throughout.

In the case of `Nc1nc(N)c2nc(CNc3ccc(C(=O)NC(CCC(=O)O)C(=O)O)cc3)cnc2n1` (centres undefined), the Potency result in [1], in experiment [2], in [3], in experiment [4], in experiment [5] and in experiment [6] was “inactive” throughout. Moreover, the Potency entry in experiment [7], in experiment [8], in experiment [9] and in [10] was “inactive” each time.

Regarding `Cc1ncc([N+](=O)[O-])n1CCO`, the Potency result in experiment [1], in [2], in experiment [3], in experiment [4], in experiment [5] and in experiment [6] was “inactive” throughout. The Potency result in experiment [7], in [8], in experiment [9] and in experiment [10] was “inactive” throughout.

Take `Cc1cccc(N(C)C(=S)Oc2ccc3ccccc3c2)c1`: the Potency entry in experiment [1], in experiment [2], in experiment [3], in experiment [4], in [5] and in experiment [6] was “inactive” in each case. Further, the Potency result in experiment [7], in experiment [8], in [9] and in experiment [10] was “inactive” throughout.

For the compound `CC(C)NCC(O)c1ccc(NS(C)(=O)=O)cc1` (centres undefined), the Potency result in [1], in [2], in experiment [3], in experiment [4], in experiment [5] and in experiment [6] was “inactive” in each case. For the same compound, the Potency entry in experiment [7], in experiment [8], in [9] and in experiment [10] was “inactive” throughout.

As to `NC(=O)c1cccnc1`, the Potency entry in experiment [1], in experiment [2], in experiment [3], in experiment [4], in [5] and in experiment [6] was “inactive” each time. Moreover, the Potency result in experiment [7], in experiment [8] and in experiment [9] was “inactive” each time.

Regarding `O=C(O)c1cc(=O)[nH]c(=O)[nH]1`, the Potency entry in experiment [1], in [2], in experiment [3], in [4], in experiment [5] and in experiment [6] was “inactive” each time. Moreover, the Potency result in [7], in experiment [8], in experiment [9] and in experiment [10] was “inactive” in each case.

Regarding `COc1ncnc(NS(=O)(=O)c2ccc(N)cc2)c1OC`, the Potency entry in experiment [1], in experiment [2], in experiment [3], in experiment [4], in experiment [5] and in experiment [6] was “inactive” throughout. The Potency result in experiment [7], in [8], in experiment [9] and in [10] was “inactive” throughout.

As for `CC(C)Cn1cnc2c(N)nc3ccccc3c21`, the Potency result in [1], in [2], in experiment [3], in experiment [4], in experiment [5] and in experiment [6] was “inactive” in each case. Moreover, the Potency result in experiment [7], in [8], in [9] and in experiment [10] was “inactive” in each case.

With `O=NN(CCCl)C(=O)NC1CCCCC1`, the Potency result in experiment [1], in [2], in [3], in experiment [4], in experiment [5] and in experiment [6] was “inactive” in each case. The Potency result in [7], in [8], in experiment [9] and in experiment [10] was “inactive” in each case.

For the compound `OC(Cn1cncn1)(Cn1cncn1)c1ccc(F)cc1F`, the Potency entry in experiment [1], in experiment [2], in [3], in [4], in experiment [5] and in experiment [6] was “inactive” in each case. Also, the Potency entry in experiment [7], in experiment [8] and in [9] was “inactive” throughout.

Source of the values: PubChem BioAssay (NCATS).
